A selection: hits, their analogues and other compounds. The true share with any hit is near 2.4%.
Pol kappa inh-1: blocks human DNA polymerase kappa activity; purified Pol kappa, fluorescent DNA synthesis assay, 10 min; Potency, µM (series often up to 107 µM), for inactives: at the top dose activity, negative = inhibition, actives largely listed as inhibitors; 400,000 tested, 0.53% active; AID 588579; note: % is set by controls: 0 for no effect and ±100 for the full control effect
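50 nM final substrate added after 15 min RT preincubation of 10 nM Pol kappa with compound; fluorescence read at 0 and 10 min.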
POLB inh: inhibitors of human DNA polymerase beta | Pol beta primer extension/strand displacement, fluorescence kinetic | Potency, µM (titrated, usually from 114 µM), inactives show top-dose activity change, negative = inhibition, usual class: inhibitors | P06746 | 340,000 tested, 1.3% active; note: % is set by controls: 0 for no effect and ±100 for the full control effect
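Homogeneous kinetic assay of primer extension and strand displacement by 10 nM Pol beta, preincubated 15 min at room temperature with compound before 50 nM substrate (final) was added. Read at 0 and 10 min; four-parameter Hill fit.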
POLI inh: inhibitors of human DNA polymerase iota | AID 588590 | 390,000 tested, 1% active | Potency, µM (highest dose often 115 µM), for inactives: top-dose activity, negative = inhibition, most hits filed as inhibitors | Q9UNA4 | Pol iota fluorescent replication assay, 10 min
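Pol iota at 10 nM preincubated 15 min with compounds at room temperature; reaction started with fluorescent substrate, 50 nM final. Fluorescence read kinetically at 0 and 10 min; buffer-only wells as negative control.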
Pol eta inh-1: blocks human DNA polymerase eta activity | 390,000 tested, 1.2% active | Potency, µM (series often up to 114 µM), without a hit: top-dose activity change, negative = inhibition, usual class: inhibitors | recombinant Pol eta, fluorescent DNA replication assay | AID 588591; note: % is set by controls: 0 for no effect and ±100 for the full control effect
Target sequence (Q9Y253 whole entry, looked up): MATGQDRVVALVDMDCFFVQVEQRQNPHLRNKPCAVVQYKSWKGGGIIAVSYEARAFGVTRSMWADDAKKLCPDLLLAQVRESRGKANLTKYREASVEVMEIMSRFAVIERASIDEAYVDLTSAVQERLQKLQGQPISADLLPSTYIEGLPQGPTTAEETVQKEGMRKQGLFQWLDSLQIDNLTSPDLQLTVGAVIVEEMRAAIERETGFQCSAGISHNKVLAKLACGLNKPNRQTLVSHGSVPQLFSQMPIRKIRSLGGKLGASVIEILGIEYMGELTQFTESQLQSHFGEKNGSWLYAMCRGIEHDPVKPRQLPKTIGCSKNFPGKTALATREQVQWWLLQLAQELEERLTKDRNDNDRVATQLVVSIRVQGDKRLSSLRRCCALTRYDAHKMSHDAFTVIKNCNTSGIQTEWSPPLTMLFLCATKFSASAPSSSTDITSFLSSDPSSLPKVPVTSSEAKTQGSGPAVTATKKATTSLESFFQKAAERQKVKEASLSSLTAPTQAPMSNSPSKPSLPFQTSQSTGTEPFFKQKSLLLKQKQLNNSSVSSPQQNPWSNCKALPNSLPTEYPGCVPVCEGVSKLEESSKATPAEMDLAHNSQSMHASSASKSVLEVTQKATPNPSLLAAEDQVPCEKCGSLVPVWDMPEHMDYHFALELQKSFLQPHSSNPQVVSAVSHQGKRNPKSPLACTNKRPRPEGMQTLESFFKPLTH
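Fluorescent replication assay: 50 nM final substrate added after a 15 min room-temperature compound preincubation with 10 nM enzyme. Signal taken at 0 min and again at 10 min.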
L3MBTL1 block: inhibitors of human L3MBTL1 | Q9Y468 | AlphaScreen L3MBTL1–H3K9me1 peptide binding | Potency, µM (doses to about 57.1 µM), for the others: at the highest dose activity, negative = inhibition, most hits filed as inhibitors | 230,000 tested, 0.66% active | AID 485360; note: % is set by controls: 0 for no effect and ±100 for the full control effect; nearly all actives have a fitted effect of over 60% in size
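L3MBTL1 (50 nM) pre-complexed 30 min with biotinylated H3(1-15)K9me1 peptide (75 nM), then compounds added for 30 min at room temperature; AlphaScreen streptavidin donor/nickel chelate acceptor beads (10 ug/mL final) read after 30 min dark incubation.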
Pol kappa inh-2: Pol kappa (human) inhibition, cherry-pick confirmation. Potency, µM, hits mostly inhibitors. 920 tested, 76% active. shares compounds with Pol eta inh-1. purified Pol-kappa, fluorescent strand-displacement substrate
Pol eta inh-2: confirmation of human DNA polymerase eta inhibitors; Pol eta primer extension, TAMRA/BHQ fluorescence, 10 min; Potency, µM, usual class: inhibitors; shares compounds with Pol eta inh-1; 2,600 tested, 64% active
Starred values were filed as active, the others as inactive; ? = inconclusive; / = no result given; ! = not confirmed by another sample; [ ] = remark or other dose. Calls come from the whole dose curve; as a rule, active = well fitted curve in the direction sought with a large enough effect; inconclusive = small, poorly fitted or top-dose-only effect, or another doubt; inactive = no such curve, though single readings can be large; an effect the other way counts as inactive or inconclusive. Potency is the fitted concentration of half-maximal effect.

SMILES	Pol kappa inh-1	POLB inh	POLI inh	Pol eta inh-1	L3MBTL1 block	Pol eta inh-2	others
COCc1cc(=O)n2[nH]c(-c3ccsc3-n3c(C)ccc3C)cc2n1	11µM*	32µM*	?	10µM*	/	60*	Pol kappa inh-2=30*
Cc1ccc(C(=O)O/N=C(\N)c2cccc([N+](=O)[O-])c2)cc1	-5%	10%	10%[58.9 µM]	-18%	-8%	/
CC(C)NS(=O)(=O)c1cc(C(F)(F)F)ccc1/C=C/C(=O)O	13%	/	-3%	/	/	/
CCOc1ccc(/C=c2\sc3nc(-c4ccco4)nn3c2=O)cc1OCC	?	1%	?	14µM*	-16%	?
O=C1NC(=S)S/C1=C\c1ccc(SCc2ccccc2)o1	25µM*	14µM*	7.9µM*	18µM*	28µM*	?
CN(C)CCCn1c2c3ccccc3ccc2c2oc(=O)c3ccccc3c21	50µM*!	/	14µM*	?	/	?
CC(C)C(CCNC(=O)CC(Cc1ccccc1)c1ccco1)c1ccco1 (configuration not stated)	?	32µM*	?	79µM*	-22%	85*	Pol kappa inh-2=53*
COc1cc([N+](=O)[O-])cc(/C=C2/SC(=S)N(Cc3ccccc3)C2=O)c1O	-20%	18µM*	14µM*	?	/	43*	Pol kappa inh-2=19*
CN(c1ccc(Cl)cc1)S(=O)(=O)c1nnc(NC(=O)c2ccco2)s1	?	?	?	?	/	?	Pol kappa inh-2=?
COc1cccc(C(=O)Nc2cccc(NC(=O)c3ccc(Cl)cc3Cl)c2)c1	-8%	-25%	15%	-24%	/	/
CN(C1CCCCC1)S(=O)(=O)c1ccc2c(c1)c(=O)c(C(=O)NCc1ccc(Cl)cc1)cn2C	8%	1%	5%	-18%	/	/
COc1ccc(CCNC(=O)CCS(=O)(=O)c2cc(Br)cc3c2N(C(C)=O)CC3)cc1OC	-10%	-1%	-7%	-3%	/	/
O=C(COc1cc2oc(=O)cc(-c3ccccc3)c2cc1Cl)NC(Cc1c[nH]c2ccc(O)cc12)C(=O)O (configuration not stated)	-5%	?	?	50µM*	-14%	?
O=C(O)c1ccc(-n2[nH]c3c(c2=O)CCCC3)cc1	?	28µM*	?	35µM*	?	?	Pol kappa inh-2=24*
COc1cccc(Nc2nn3c(=O)c4ccccc4nc3s2)c1	14%	/	-18%	50µM*	2%	?
COc1ccc(C2Nc3ccccc3C(=O)N2c2cccc3ccccc23)cc1COc1c(C)cccc1C (configuration not stated)	-11%	/	11%	/	/	/
CCOc1cc(/C=C2/SC(=S)NC2=O)ccc1OC(=O)c1ccco1	-23%	?	?	?	-25%	?
CC(=O)Nc1ccc(C(=O)Nc2nc(-c3ccccn3)cs2)cc1	-22%	13%	?	2%	-44%	/
O=C(/C=C/c1ccc(-c2ccccc2[N+](=O)[O-])o1)c1ccco1	?	?	?	40µM*	?	76*
Cc1c(Cl)cccc1NS(=O)(=O)c1ccc2[nH]cc(C(=O)NC3CCCC3)c(=O)c2c1	?	?	79µM*	25µM*	/	95*	Pol kappa inh-2=24*
Cc1ccccc1N1CC(=O)N(c2ccccc2C)CC1=O	-18%	6%	9%	5%	/	/
Cc1ccc2nc(Cl)c(/C=N/Nc3ccc(C(=O)O)cc3)cc2c1	?	-21%	-37%	22µM*	/	27*
C[C@H](CO)N1C[C@H](C)[C@@H](CN(C)C(=O)NC2CCCCC2)Oc2c(NC(=O)c3ccncc3)cccc2C1=O	1%	/	1%	-5%	9%	/
Cc1cc(/C=C\c2nc(O)c([N+](=O)[O-])c(=O)[nH]2)c(C)n1-c1ccccc1	89µM*	25µM*	28µM*	22µM*	-24%	?
Cc1cccc(NC(=O)c2nc[nH]c2C(=O)N[C@H](C)CO)c1	/	/	/	-5%	/	/
SMILES	Pol kappa inh-1	POLB inh	POLI inh	Pol eta inh-1	L3MBTL1 block	Pol eta inh-2	others
CCCCCCCC/C=C\CCCCCCCCN	-1%[19.4 µM]	/	/	/	/	/
N#Cc1ccc(/C=C2\CCCCn3c2nc2cc(C(=O)O)ccc2c3=O)cc1	-2%	?	35%	-7%	/	/
Cc1nnc(NC(=O)c2cc(-c3ccncc3)nc3c(C)cccc23)s1	-11%	7%	79µM*	45µM*	/	67*
Cc1cc(C)nc(NN2C(=O)/C(=C/c3ccc(O)cc3)SC2=S)n1	-28%	?	32µM*	?	-5%	76*
CCCOc1ccc(-c2nn(-c3ccccc3)cc2/C=C2\SC(N)=NC2=O)cc1	1%	42%	50%	6%	-6%	/
CC[n+]1c(/C=C/N(C)c2ccccc2)oc2ccc(Cl)cc21	-26%	-11%	4%	-17%	-15%	/
O=c1oc(-c2ccc(O)c(O)c2)cc2cc(O)cc(O)c12	?	/	28µM*	10µM*	?	54*	Pol kappa inh-2=?
CCc1ccc(NS(=O)(=O)c2ccc3oc(=O)c4ncn(CC)c4c3c2)cc1	-3%	1%	3%	0%	/	/
Cc1ccc(NC(=O)CN2C(=O)N/C(=C\c3cccn3-c3ccc(C(=O)NS(C)(=O)=O)cc3)C2=O)cc1	/	/	/	/	/	?
O=C1NC(=S)S/C1=C\c1cc(Cl)cc(Cl)c1O	?	/	32µM*	35µM*	/	/	Pol kappa inh-2=24*
Cc1nnc(NS(=O)(=O)c2ccc(N)cc2)s1	-5%	-13%	-4%	-15%	6%	/
O=S(=O)(Nc1nc2n(n1)C(c1ccccc1)C=C(c1ccc(Cl)cc1)N2)c1ccccc1 (configuration not stated)	0%	22%	-19%	89µM*	/	?	Pol kappa inh-2=67*
CC(C)Cn1c(N)c(C(=O)COC(=O)C2Cc3ccccc3CN2S(C)(=O)=O)c(=O)n(C)c1=O (configuration not stated)	?	/	45µM*	22µM*	?	?	Pol kappa inh-2=?
COc1ccc(C(=O)Nc2cccc(-c3nc4cccnc4s3)c2C)c(OC)c1	?	2%	79µM*	-4%	/	/	Pol kappa inh-2=47*
Cc1ccc(S(=O)(=O)c2nnn3c2nc(NC2CCCCC2)c2sccc23)cc1	-11%	-19%	9%	-11%	/	/
COc1ccc(OCCCC(=O)OCC(=O)Nc2ncc(Cl)cc2Cl)cc1	-31%	/	?	40µM*	-22%	85*	Pol kappa inh-2=?
Cn1nnnc1SCC1=C(C(=O)O)N2C(=O)C(NC(=O)C3CC3c3ccccc3)C2SC1 (configuration not stated)	?	32µM*	14µM*	14µM*	/	48*	Pol kappa inh-2=67*
Cc1ncc(CO)c2c1Oc1nc(-c3ccc(Cl)cc3)nc(SCC(=O)N3CCCCC3)c1C2	-5%	3%	-10%	10%	/	/
CNC(=O)C1CCC(Cn2c(=O)c3sccc3n(CC(=O)N3CCCC3)c2=O)CC1 (configuration not stated)	-27%	-1%	3%	-13%	/	/
